Bioassay records: PubChem BioAssay, National Center for Advancing Translational Sciences (NCATS)
Only some compounds are listed: those with a hit (about 20% of all), similar ones and a draw of the others.
Pf growth 96h: inhibits malaria parasite growth, 96 h. P. falciparum luciferase reporter growth, 96 h. Potency, µM (doses to about 28.7 µM), for the others: at the highest dose activity change, negative = inhibition, most hits filed as inhibitors. 320,000 compounds, 6.9% hits. AID 504834; further: potency means the concentration at half of the fitted maximal effect; on the % scale 0 is the no-effect control and ±100 the full control effect
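Infected RBCs, 2% Hct / 0.05% parasitemia final; luciferase-reporter P. falciparum; cpd 96 h, 37 C, 5% CO2; luciferase detection reagent; luminescence.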
HCMV inh: human cytomegalovirus inhibition | HFF cells, HCMV-luciferase reporter, 72 h; active compounds read low | activity change, negative = inhibition, % at 57.5 µM | 410,000 compounds, 4.5% hits | AID 1259415; in the data active means activity change below about -60%; inconclusive means no clear call, values can overlap the other calls; inactive means above about -39%; further: on the % scale 0 is the no-effect control and ±100 the full control effect
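Cell-based, HFFs, 1000 cells/well, 16 h 37C; cpds in DMSO + HCMV-luc, MOI 1 PFU/cell; 72 h 37C; OneGlo luminescence after 5 min RT; norm. to buffer vs Salinomycin 10uM.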
Cycloheximide cs: counter-screen hit for Shiga toxin inhibitors, cycloheximide; 300,000 compounds, 12% hits; max response, %; cell reporter, cycloheximide protein synthesis inhibition counterscreen; in the data active means max response mostly above about 13%, no sharp cut-off; inactive means mostly below about 14%; further: read at 38.3 µM for the half of the compounds with a filed dose; 0% is about no effect
Shiga inhibitor: inhibitors of Shiga toxin in Vero cells | Vero cells, Shiga toxin protein synthesis inhibition reporter | inhibition, % at 38.7 µM | 290,000 compounds, 9.2% hits; in the data active means inhibition mostly above about 28%, no sharp cut-off; inactive means mostly below about 43%; further: 0% is about no effect
Pf growth 48h: P. falciparum growth inhibition at 48 hours (one generation). P. falciparum luciferase growth in erythrocytes, 48 h. Potency, µM (top dose mostly 28.7 µM), inactives show at the highest dose activity change, negative = inhibition, usual class: inhibitors. 310,000 compounds, 5.9% hits. AID 504832; further: potency means the concentration at half of the fitted maximal effect; on the % scale 0 is the no-effect control and ±100 the full control effect
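Compounds are pin-transferred into medium, infected erythrocytes (2% hematocrit, 0.1% parasitemia final) are added, and plates sit one parasite generation at 37 C in 5% CO2. Detection reagent is then added and luminescence measured.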
* marks the source's active call; other numbers are inactive results; u = inconclusive; x = not tested or not shown; [ ] = dose if it differs, or a comment. Unless noted, the call rests on the fitted dose curve; in most records, active means well fitted inhibition curve with a large enough effect; inconclusive means small, poorly fitted or top-dose-only effect, or another doubt; inactive means no such curve, though single readings can be large or run the other way.

SMILES	Pf growth 96h	HCMV inh	Cycloheximide cs	Shiga inhibitor	Pf growth 48h
CCN(CC(=O)Nc1cc(Cl)ccc1C)C(=O)CCc1nc2ccccc2c(=O)[nH]1	-23%	2	x	x	1%
Cc1ccc(-c2noc(C3CCCN(C(=O)c4ccccc4)C3)n2)o1 (centres undefined)	-1%[5.75 µM]	54	41*	59*	166%
Cc1ccc(-c2nc(N/N=C/c3ccncc3)c3ccccc3n2)cc1	u	100	55*	76*	x
O=C(O)c1cccnc1Sc1ccc(Br)cc1	-3%	9	-2	-6	-1%
CCOc1ccc(CCNC(=O)CN2CCN(Cc3ccc(F)cc3Cl)C2=O)cc1OCC	x	-13	x	x	x
NS(=O)(=O)c1ccc(NNC(=O)c2ccccc2C(=O)O)cc1	10%	13	29*	89	6%
CCOC(=O)CSc1nc2cc(OCC)ccc2cc1C#N	x	38	65*	88*	119%
NNc1nnc2c3cc(F)ccc3n(Cc3ccccc3)c2n1	3.3µM*	-95*	-1	-12	1.5µM*
CCc1ccccc1NC(=O)CN1C(=O)c2cccnc2Sc2ccccc21	x	6	x	x	x
O=C(O)C1SCCN1S(=O)(=O)c1ccc(N=NN2CCOCC2)cc1 (centres undefined)	1.9µM*	8	0	-11	21%
CCCCN1C=CC(=C2C(=O)c3ccccc3C2=O)C=C1	u	-88*	-15	-30	-73%
COc1ccc(CNC(=O)C(CC(C)C)N2Cc3ccccc3C2=O)cc1 (centres undefined)	x	10	x	x	x
O=C(CSCc1ccc(Cl)cc1)Nc1ccc(S(=O)(=O)N2CCCCCC2)cc1	13µM*	15	-4	-7	u
CCC(C)(C)C(=O)Nc1ccc(OC)cc1[N+](=O)[O-]	0%	u	1	-2	13%
CCCNC(=O)c1cc2nc(-c3ccccc3)cc(C(F)(F)F)n2n1	25%	u	-1	19	u
CS(=O)(=O)N1CCc2cc(-c3csc(NC(=O)Cc4ccccc4)n3)ccc21	-5%	-98*	7	28	-4%
CCC1=C(OC(=O)N(CC)CC)N2C(=O)OC(=NCCc3c[nH]c4ccccc34)[C@]2(Cc2ccccc2)[C@H]2C1=CC[C@H]1C(=O)N(c3ccccc3)C(=O)[C@H]12	u	-23	-5	-9	13µM*
COc1ccc(OC)c(C(=O)Cn2c3[n+](c4ccc(C(F)(F)F)cc42)CCCCC3)c1	0.52µM*	38	-3	-6	u
O=C(Nc1cc(F)cc(F)c1)c1sc(Cl)nc1-c1ccccc1	-13%	-24	-3	-4	u
NC(=O)NOCc1c(F)cccc1Cl	35%	36	-1	-10	0%
CCOC(=O)c1ccccc1NC(=O)Cn1ncc2c([nH]c3ccccc32)c1=O	x	-2	x	x	x
OC1(c2ccc(Cl)c(C(F)(F)F)c2)CCN(CCCC(c2ccc(F)cc2)c2ccc(F)cc2)CC1	x	-99*	-16	-15	x
Cc1noc(C)c1COC(=O)CCN1c2ccccc2Sc2ccccc21	12µM*	13	2	-8	u
CCc1nnc(NC(=O)c2ccc(COc3ccccc3)o2)s1	x	1	1	34	20%
O=C(NCCCn1cccn1)c1cc(COc2ccccc2)on1	x	-27	x	x	x
SMILES	Pf growth 96h	HCMV inh	Cycloheximide cs	Shiga inhibitor	Pf growth 48h
COc1ccc(C(OC(=O)c2ccco2)C(=O)NC(C)(C)C)cc1OC (centres undefined)	x	46	x	x	x
C=C(C)c1cccc(C(C)(C)NC(=O)Nc2cccnc2)c1	4.7µM*	-9	-1	-7	u
O=C(NCCSC1CCCCC1)c1ccccc1	u	28	30*	63*	u
Cc1ccc(C2SCC(C(=O)O)N2C(=O)c2ccc(F)cc2)cc1 (centres undefined)	-3%	-35	-2	-10	-1%
O=C(c1cccc(C(F)(F)F)c1)C1CCCN(C(=O)Cn2cncn2)C1 (centres undefined)	-28%	-12	13*	4	2%
Cc1ccc(C)c(N(C)S(=O)(=O)c2ccc3[nH]cc(C(=O)NC4CCCC4)c(=O)c3c2)c1	x	-75*	x	x	x
Clc1ccc(/C=N/NC2=Nc3cccc4cccc2c34)cc1	82%	58	24*	85*	157%
Cc1ccc(NC(=O)Nc2cnccn2)cc1Cl	13%	-18	23*	70*	43%
COc1ccc2nc(SCC(=O)N3CCN(c4ccc(F)cc4)CC3)c(C#N)cc2c1	15µM*	117	10	23	u
